Screens from PubChem BioAssay.
BAZ2B inh: inhibitors of human BAZ2B bromodomain | AlphaScreen BAZ2B-H3K14Ac peptide displacement | 4.4% of 360,000 active | Potency, µM (series often up to 114 µM), inactives show top-dose activity change, negative = inhibition, usual class: inhibitors | AID 504333 | Q9UIF8; note: % is set by controls: 0 for no effect and ±100 for the full control effect; nearly all actives have a fitted effect of over 60% in size
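AlphaScreen displacement: compounds (up to 110uM) incubated 30 min at room temperature with a preformed 50 nM BAZ2B/50 nM biotinylated H3K14Ac peptide complex in PBS pH 7.4 with Tween-20. Donor and acceptor beads at 10 ug/mL final added, 20 min light-protected before reading.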
HP1b chromo inh: inhibitors of HP1-beta chromodomain binding to methylated histone tails. Potency, µM (highest dose often 114 µM), inactives show at the highest dose activity change, negative = inhibition, hits mostly inhibitors. P83916. AlphaScreen HP1-beta / biotin-H3K9me3 peptide binding. 0.56% of 390,000 active; note: nearly all actives have a fitted effect of over 70% in size
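Compound inhibition of the preformed complex between 50 nM HP1-beta and 50 nM biotinylated H3K9me3 peptide was read by AlphaScreen. Buffer was PBS pH 7.4 with 0.01% Tween-20. Incubations ran 30 min at room temperature, with 10 ug/mL donor/acceptor beads.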
JMJD2A Tudor inh: JMJD2A Tudor domain (human) inhibition; O75164; AlphaScreen JMJD2A-Tudor / H3K4me3 peptide binding; Potency, µM (top dose mostly 114 µM), for the others: at the highest dose activity change, negative = inhibition, usual class: inhibitors; 4.4% of 390,000 active; AID 504339; note: % is set by controls: 0 for no effect and ±100 for the full control effect; nearly all actives have a fitted effect of over 50% in size
G9a block: inhibitors of human histone lysine methyltransferase G9a; Q96KQ7; G9a H3K9 monomethylation, AlphaScreen, 2 h; Potency, µM (titrated, usually from 102 µM), for inactives: top-dose activity, negative = inhibition, usual class: inhibitors; 8.8% of 350,000 active; AID 504332; note: % is set by controls: 0 for no effect and ±100 for the full control effect; nearly all actives have a fitted effect of over 75% in size
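Step 1: enzyme (final 20 nM) with compound, 15 min RT. Step 2: substrate peptide 500 nM and SAM 20 uM, 2 h RT. Step 3: anti-H3K9me1 antibody and AlphaScreen beads, 10 min, then plate read.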
PLK1 PBD inh: blocks phosphopeptide binding to human PLK1 polo-box domain | Potency, µM, without a hit: max response, negative = inhibition, hits mostly inhibitors | 2.8% of 360,000 active | Plk1 PBD binding of FITC phosphopeptide, fluorescence polarization; note: series mostly up to about 57 µM; % is set by controls: 0 for no effect and ±100 for the full control effect; nearly all actives have a fitted effect of over 65% in size
Sfp PPTase inh: blocks B. subtilis Sfp PPTase activity | 3.5% of 310,000 active | Biochemical Sfp PPTase activity, qHTS | Q9F4F7 | Potency, µM, for the others: largest response in the series, negative = inhibition, most hits filed as inhibitors;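 note: the enzyme is Sfp with the accession as filed and its product quenches rhodamine fluorescence; 0% = enzyme reaction without inhibitor and -100% = no enzyme wells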
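After 15 min at room temperature with compound, 15 nM Sfp received 5 uM rhodamine-CoA plus 12.5 uM BHQ-2-ybbR (50 mM Hepes pH 7.6, 10 mM MgCl2). Rate came from the fluorescence difference over 30 min, ex 525/em 598 nm.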
The depositor's hits bear a star; ? = inconclusive; / = not tested or not shown; ! = not active in a repeat; [ ] = remark or other dose. An excerpt weighted towards active compounds, which were near 12% of everything screened. Calls come from the whole dose curve; as a rule, active = well fitted curve in the direction sought with a large enough effect; inconclusive = small, poorly fitted or top-dose-only effect, or another doubt; inactive = no such curve, though single readings can be large; an effect the other way counts as inactive or inconclusive. Potency is the fitted concentration of half-maximal effect.

SMILES | BAZ2B inh | HP1b chromo inh | JMJD2A Tudor inh | G9a block | PLK1 PBD inh | Sfp PPTase inh
CCOC(=O)c1c(-c2cccc(C)c2)csc1NC(=O)C1CC=CCC1C(=O)O (stereo unspecified) | -8% | 21% | -1% | 15%[59 µM] | ? | -20%
N/C(=N/OC(=O)c1cccc([N+](=O)[O-])c1)c1cccc([N+](=O)[O-])c1 | -23% | 5% | -25% | ? | 4% | -1%
CC(=O)N1CCN(S(=O)(=O)c2cccc(C(=O)OCC(=O)NCc3ccccc3Cl)c2)CC1 | / | / | / | / | -9% | /
COc1cccc(C=NNC(=O)c2ccncc2)c1O | / | 15% | 56µM* | / | -8% | /
O=C(NC1CCCC1)O[C@@H]1C(=O)c2cc(Br)ccc2O[C@H]1c1ccc2c(c1)OCO2 | / | / | / | / | / | -13%
CCCOc1ccc(C(=O)Nc2ccc(NC(=O)c3ccccc3)c(Br)c2)cc1 | -3% | 43% | -8% | -35%[59 µM] | / | /
Cc1ccc(Cl)cc1NC(=O)c1cc(CN2CCCC2)on1 | -18% | 24% | -15% | 10%[59 µM] | / | /
CC(Sc1nc2c([nH]c3ccccc32)c(=O)n1-c1ccccc1)c1ccccc1 (stereo unspecified) | -30% | 6%[57 µM] | ? | -28%[59 µM] | / | /
COc1ccc(N2CCN(C(=O)CC(C)S(=O)(=O)c3ccc4c(c3)NC(=O)CO4)CC2)cc1 (stereo unspecified) | -11% | -9% | -35% | / | ? | -2%
COC(=O)c1sc(NC(=O)Cc2cccs2)nc1C | -3% | 11% | -9% | 28µM* | -5% | 14%
CCCCCCCCCCCCCC[N+](C)(C)Cc1ccccc1 | / | / | / | -31%[12.7 µM] | / | 40µM*
CC1(C)CC(=O)c2cc(C(=O)Nc3ccc(Cl)cc3)c(=O)[nH]c2C1 | 1% | 44% | -12% | 24%[59 µM] | / | /
O=C(CNC(=O)N1CC(=O)Nc2ccccc21)NCc1ccc(Cl)cc1 | 79µM* | 18% | -18% | / | -7% | 6%
CCc1ccc(NC(=O)CSC2=Nc3ccccc3C3=NC(CC(=O)NCc4ccc5c(c4)OCO5)C(=O)N23)cc1 (stereo unspecified) | -20% | 28% | -23% | 11%[59 µM] | / | /
CCN(CC)c1ccc(/C=N/N2C(C)CCCC2C)c(O)c1 (stereo unspecified) | 45µM* | -13%[57 µM] | ? | 45µM* | -1% | 2%
O=S(=O)(Nc1nc2ccccc2s1)c1ccc(Cl)s1 | 1% | 12% | -3% | ? | ? | 12%
CCn1c(SCC(=O)c2ccc(CNC(C)=O)o2)nnc1-c1cccs1 | -29% | 22% | ? | 18µM* | -28% | 50µM*
COc1ccc(NC(=O)c2cccc(N3CCCS3(=O)=O)c2)cc1OC | -8% | 19% | -10% | -4%[59 µM] | / | /
COc1cc(OC)cc(C(=O)Nc2ccc(-c3nc4ccccc4o3)cc2)c1 | -1% | 26% | 3%[57.1 µM] | -9% | 3% | 8.9µM*
CC(=O)N1CCC2(CC1)CN(Cc1ccccc1)C2 | / | / | / | 8%[12.7 µM] | / | 11%
CC1CCCN(CCOc2ccc3ccccc3c2Br)C1 (stereo unspecified) | 22µM* | ? | ? | ? | -9% | 16µM*
COc1cccc(CNC(=O)C(Cc2ccccc2)NS(=O)(=O)c2ccc3c(c2)oc(=O)n3C)c1 (stereo unspecified) | ? | 38% | 2% | -5%[59 µM] | / | /
Cc1ccc(/C=C/C(=O)N2CCN(c3ccc(F)cc3)CC2)o1 | ? | -14% | -24% | ? | -7% | -99%
Cc1ccc([N+](=O)[O-])c(OCCN2CCc3ccccc3C2)c1 | 50µM* | ? | 20µM* | 10µM* | -7% | -28%
CNc1ncnc2c1ncn2[C@H]1C[C@H](OP(=O)(O)O)[C@H](COP(=O)(O)O)O1 | / | / | / | / | / | 28µM*
SMILES | BAZ2B inh | HP1b chromo inh | JMJD2A Tudor inh | G9a block | PLK1 PBD inh | Sfp PPTase inh
COc1ccc(Br)cc1CN1CCN(c2ncccn2)CC1 | / | ? | 22µM* | / | 3% | /
O=C(NCCOc1ccccc1)C1CCC(=O)N(CCN2CCOCC2)C1 (stereo unspecified) | 0% | 56% | -3% | 10% | -4% | 14%
CCN(CC)CCCNC(=O)c1cn(CC)c2ccc(S(=O)(=O)N3CCc4ccccc4C3)cc2c1=O | 1% | 23% | -14% | -42% | 3% | 5%
COC(=O)c1cc(NCc2c(F)cccc2Cl)ccc1N1CCOCC1 | -34% | 23% | -22% | -2%[2.33 µM] | -9% | -26%
CCOC(=O)c1c(C)n(S(=O)(=O)c2ccc(C)cc2)c2ccc(NS(=O)(=O)c3ccc(C)cc3)cc12 | -14% | 18% | -18% | 7%[59 µM] | / | /
Cc1cc(=O)oc2cc(OCC(=O)N3CCOCC3)ccc12 | -5% | -42% | 79µM* | 7.1µM* | 27µM* | 32µM*
CCN1CCN(C(=S)c2ccc(-c3ccccc3)cc2)CC1 | -29% | -9% | -22% | 32µM* | 11µM* | 22µM*
O=C(Nc1cccc(S(=O)(=O)Nc2ccc(Cl)cc2)c1)c1ccc(Cl)nc1 | -3% | 45% | -25% | 79µM* | -16% | 11%
O=C(NC1(C(F)(F)F)N=C2SCCN2C1=O)C1CCCCC1 (stereo unspecified) | 1% | 68% | -2% | 9%[59 µM] | -6% | 63µM*
Cc1ccc(S(=O)(=O)NC(=O)c2ccc(-c3ccc(C)c4ccccc34)o2)cc1 | ? | -2% | 45µM* | 50µM* | 27µM* | -3%
NC(=S)NNC(=S)Nc1ccccc1 | -16% | ? | -26% | 10µM* | ? | 10µM*
COc1ccc(-c2nc(S(=O)(=O)c3ccccc3)c(N3CCN(C)CC3)o2)cc1 | / | / | / | / | -1% | /
CC(Sc1nnc(-c2ccco2)n1C)C(=O)N1C(C)CCCC1C (stereo unspecified) | 0% | 29% | -7% | 9% | -3% | -6%
COC(=O)c1sc(-c2ccc(Cl)cc2)cc1NC(=O)/C=C/C(=O)O | -11% | 40% | -8% | -28% | -12% | ?
Cc1cc(Cl)ccc1N(CC(=O)NCc1ccccc1)S(C)(=O)=O | -29% | 62% | -1% | 14% | -1% | 15%
Cc1ccc(NC(=O)/C(=C/c2ccco2)c2ccccc2)c(C)c1 | ? | -18% | -14% | 50µM* | -1% | -10%
O=C(CN1CCc2ccccc2C1)NCc1ccco1 | 14% | 25% | -14% | ? | -5% | 7%
O=C1C(NS(=O)(=O)c2cccs2)=C(N2CCN(Cc3ccccc3)CC2)C(=O)c2ccccc21 | 13µM* | 16µM* | 14µM* | 13µM* | -10% | 6%
COC(=O)C(CC(=O)c1ccc(C)cc1)n1cccn1 (stereo unspecified) | 9% | 33% | -8% | 15% | -9% | 22%
NC(=O)c1ccc(NC(=O)COC(=O)c2cc([N+](=O)[O-])ccc2N2CCOCC2)cc1 | -8% | 7% | -14% | 13µM* | -10% | /
Fc1ccc(F)c(CN2CCN(c3ncccn3)CC2)c1 | -35% | 15% | -21% | -10%[59 µM] | 2% | 5%
CCc1ccc(S(=O)(=O)c2nnn(-c3ccc(F)cc3)c2N)cc1 | 2% | 29% | 1% | -3%[59 µM] | / | /
COc1ccc(CN2CCSCC2)c(OC)c1C | 79µM* | ? | 4µM* | 10µM* | 7% | -5%
